Results as given in paper PMC5540273 (PLoS ONE, 2017).

Tests used:
Details in all cases: concentration: 1 μM, replicates: in singlicate; n = 1
[1] = tested on: MAPKAPK5
[2] = tested on: MARK1
[3] = tested on: MARK2
[4] = tested on: MARK3
[5] = tested on: MARK4
[6] = tested on: MAST1
[7] = tested on: T1, MEK1
T1 construct: gene MAP2K1

[8] = tested on: T2, MEK2
T2 construct: gene MAP2K2

[9] = tested on: T3, MEK3
T3 construct: gene MAP2K3

[10] = tested on: T4, MEK4
T4 construct: gene MAP2K4
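Note: KINOMEscan kinase panel screen.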

| SMILES | %Inh [1] [%] | %Inh [2] [%] | %Inh [3] [%] | %Inh [4] [%] | %Inh [5] [%] | %Inh [6] [%] | %Inh [7] [%] | %Inh [8] [%] | %Inh [9] [%] | %Inh [10] [%] |
| --- | --- | --- | --- | --- | --- | --- | --- | --- | --- | --- |
| CCCCc1nn2ncccc2c1-c1ccnc(Nc2ccc(N3CCN(C)CC3)cc2)n1 [GW684941] | 0 | 0 | 0 | 32 | 0 | 31 | 0 | 0 | 0 | 32 |
| CN1CCN(Cc2cccc(-c3ccc4c(Nc5ccc(Oc6ccccc6)cc5)ccnc4c3)c2)CC1 [GW578342] | 0 | 0 | 5 | 0 | 0 | 47 | 54 | 55 | 0 | 9 |
| Cl.c1ccc(-c2ccc3c(Nc4ccc5[nH]ncc5c4)ccnc3c2)nc1 [GW440137] | 0 | 0 | 0 | 0 | 15 | 0 | 0 | 5 | 0 | 0 |
| Cl.Cl.NCC(NCc1ccc(-c2ccnc3[nH]ccc23)s1)c1ccccc1 (stereo not shown) [GSK1321565] | 0 | 0 | 0 | 0 | 0 | 11 | 0 | 0 | 49 | 18 |
| COC(=O)Nc1nc2ccc(Oc3ccc(NC(=O)Nc4cc(C(F)(F)F)ccc4F)cc3)cc2n1C.Cl [GW692089] | 0 | 0 | 0 | 0 | 2 | 23 | 0 | 1 | 0 | 0 |
| Cl.Cl.NCC(C(=O)Nc1cc(Br)c(-c2ccnc3[nH]ccc23)s1)c1ccccc1 (stereo not shown) [GSK1269851] | 0 | 0 | 55 | 0 | 0 | 13 | 1 | 0 | 50 | 11 |
| CN(c1ccc(NC(=O)Nc2cc(C(F)(F)F)ccc2F)cc1)c1ccnc(Nc2ccc(S(N)(=O)=O)cc2)n1 [GW809893] | 0 | 7 | 22 | 2 | 1 | 18 | 0 | 19 | 51 | 67 |
| O=C(Nc1n[nH]c2nc(-c3ccc(O)cc3)ccc12)C1CC1 [SB-710363] | 4 | 0 | 38 | 0 | 0 | 36 | 0 | 8 | 36 | 10 |
| Nc1ncc(-c2ccc3nccc(-c4ccncc4)c3c2)cc1S(=O)(=O)N1CCOCC1 [GSK1627798] | 0 | 0 | 0 | 0 | 0 | 0 | 0 | 0 | 24 | 52 |
| Cc1occc1-c1ncc(OC[C@@H](N)Cc2c[nH]c3ccccc23)cc1-c1ccc2[nH]nc(C)c2c1.O=C(O)C(F)(F)F [GSK682037] | 0 | 44 | 62 | 68 | 33 | 35 | 7 | 0 | 90.7 | 43 |
| COc1cccc(C2=C(Nc3ccc(Cl)c(C(=O)O)c3)C(=O)NC2=O)c1 [SB-390769] | 0 | 0 | 0 | 0 | 13 | 0 | 0 | 0 | 0 | 97.4 |
| CC(=O)Nc1nc2cnc(Nc3cc(NC(=O)c4cccc(C5(C#N)CC5)c4Cl)ccc3C)nc2s1 | 0 | 1 | 19 | 0 | 10 | 23 | 0 | 0 | 0 | 5 |
| O=C(Nc1cccc(-c2nn3ccccc3c2-c2ccnc(Nc3cccc(F)c3)n2)c1)c1c(F)ccc(F)c1Cl [GSK357952] | 0 | 0 | 3 | 3 | 0 | 0 | 0 | 15 | 0 | 25 |
| c1ccc(-c2n[nH]cc2Nc2ccnc3ccccc23)nc1 [GW694077] | 0 | 0 | 0 | 0 | 1 | 3 | 0 | 0 | 92.5 | 92.8 |
| Cc1ccc(C)c(NC(=O)NC2CCN(c3ccnc(Nc4ccc(F)cc4)n3)C2)c1 (stereo not shown) [GSK1379720] | 0 | 0 | 0 | 0 | 0 | 35 | 0 | 0 | 0 | 4 |
| FC(F)(F)c1ccc(/C=C/c2cncnc2Nc2ccc3[nH]c(Cc4ccccc4)nc3c2)cc1 [GW709199] | 0 | 0 | 0 | 28 | 8 | 5 | 0 | 25 | 0 | 0 |
